# According to PubChem BioAssay (NCATS):
# Inconclusive results are not listed. A number with no mark means an inactive call. Active and inactive are the calls of the source. Unless noted, calls follow the shape of the dose curve; as a rule, active = well fitted inhibition curve with a large enough effect; inconclusive = small, poorly fitted or top-dose-only effect; inactive = no such curve, though single readings can be large or run the other way.
# Molecular target: Atrial natriuretic peptide receptor 2 (Homo sapiens) (UniProt P20594)
# Sequence (P20594 whole entry, looked up): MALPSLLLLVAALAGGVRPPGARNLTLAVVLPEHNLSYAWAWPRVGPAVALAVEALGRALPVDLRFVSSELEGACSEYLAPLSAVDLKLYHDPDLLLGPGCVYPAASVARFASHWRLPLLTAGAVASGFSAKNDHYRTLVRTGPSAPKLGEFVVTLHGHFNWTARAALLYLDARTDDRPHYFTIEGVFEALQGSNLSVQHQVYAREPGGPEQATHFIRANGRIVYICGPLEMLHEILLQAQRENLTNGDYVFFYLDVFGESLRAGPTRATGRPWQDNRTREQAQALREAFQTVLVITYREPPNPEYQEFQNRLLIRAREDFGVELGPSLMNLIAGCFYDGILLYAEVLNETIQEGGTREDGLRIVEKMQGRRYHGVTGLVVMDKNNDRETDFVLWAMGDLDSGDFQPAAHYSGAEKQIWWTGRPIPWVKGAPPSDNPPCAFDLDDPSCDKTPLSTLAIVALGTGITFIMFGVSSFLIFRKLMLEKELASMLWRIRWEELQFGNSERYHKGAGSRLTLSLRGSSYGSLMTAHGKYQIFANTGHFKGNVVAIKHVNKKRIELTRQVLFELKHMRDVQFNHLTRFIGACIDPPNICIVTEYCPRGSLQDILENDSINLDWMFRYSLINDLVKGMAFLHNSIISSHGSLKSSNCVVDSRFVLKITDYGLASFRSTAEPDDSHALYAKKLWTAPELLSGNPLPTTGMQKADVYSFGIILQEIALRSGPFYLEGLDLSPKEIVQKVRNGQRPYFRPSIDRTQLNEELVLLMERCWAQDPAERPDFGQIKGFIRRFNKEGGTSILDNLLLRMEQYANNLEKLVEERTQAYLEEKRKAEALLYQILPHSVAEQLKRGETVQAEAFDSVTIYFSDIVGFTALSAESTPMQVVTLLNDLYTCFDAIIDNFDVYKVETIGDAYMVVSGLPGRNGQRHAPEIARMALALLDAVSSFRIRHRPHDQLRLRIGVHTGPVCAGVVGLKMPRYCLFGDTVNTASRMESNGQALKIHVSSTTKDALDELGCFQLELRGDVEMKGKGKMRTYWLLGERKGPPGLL
# Assay: Natriuretic polypeptide receptor (hNpr2) antagonism - Pilot subtype selectivity assay (AID 1347050; calls by dose curve; also: potency is read from the fitted curve at half-maximal effect; as to activity change, negative = inhibition: % is scaled to controls: 0 for no effect and ±100 for the full control effect)
# Conditions: NPR2-expressing cells, cGMP antagonist-mode read-out; series mostly up to 38.3 µM; activity change, negative = inhibition: at the top concentration
# Summary of the method: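 Antagonist mode: compounds (LOPAC1280, seven 1:5 dilutions) added 30 min before 1 nM hNppC stimulation of hNpr2-HEK293 cGMP-sensor cells; luminescence read before and 20 min after agonist at ambient temperature.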
Structure (SMILES),"activity change, negative = inhibition",Potency
CC1(C)CCC=[N+]1[O-],-2.33%,–
Brc1c(Br)c(Br)c2n[nH]nc2c1Br,-19.7%,–
Nc1nc(Nc2ccccc2)nc2c1ncn2[C@@H]1O[C@H](CO)[C@@H](O)[C@H]1O,4.47%,–
CCCCCCCCCCCCCCCC(=O)OC(CC(=O)O)C[N+](C)(C)C (configuration not stated),-25.8%,–
NCCCS(=O)(=O)O,6.38%,–
Cn1ncc(S(=O)(=O)Cc2ccccc2)c(Br)c1=O,–,11.7 µM (active)
O=C(CCCCCN1CCN(c2ccccc2-c2ccccc2)CC1)NC1CCCc2ccccc21 (configuration not stated),0.587%,–
O=c1[nH]c2cc([N+](=O)[O-])c([N+](=O)[O-])cc2[nH]c1=O,1.63%,–
CCCCCCCC/C=C\CCCCCCCC(=O)NCCO,-0.254%,–
Nc1nc(SCc2ccc([N+](=O)[O-])cc2)c2ncn([C@@H]3O[C@H](CO)[C@@H](O)[C@H]3O)c2n1,10.4%,–
CC(=O)N[C@H](C(=O)O)C(C)(C)SN=O,10.2%,–
O=C(O)CC1CCCc2ccccc2C1O (configuration not stated),1.83%,–
NC(N)=NC(=O)c1nc(Cl)c(N2CCCCCC2)nc1N,-22.7%,–
CC(C)NCC(O)COc1cccc2ccccc12 (configuration not stated),0.172%,–
Cc1cc(NC(=O)Nc2ccc3c(ccn3C)c2)sn1,-9.34%,–

# Test system: not listed separately
# Assay: NS1 protein of Zika virus - qHTS assay to identify small molecule inhibitors in human HEK 293 cells (AID 1347053);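 also: plate controls were infected untreated cells for no effect and uninfected cells for full effect; nearly all actives have a fitted effect of over 55% in size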
# Conditions: HEK293 ZIKV MR766 infection, NS1 TR-FRET, 24 h; series mostly up to 46.1 µM; activity change, negative = inhibition: at the top concentration
# Summary of the method: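 Read-out is a two-antibody TR-FRET for ZIKV NS1, normalized between uninfected cells and infected cells. Compound added 1 h before MR766 infection at MOI 0.5; human HEK 293 cells incubated 24 h, 37 C.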
row,Structure (SMILES),"activity change, negative = inhibition"
1,CN1CCc2ccccc2Cc2[nH]c3ccccc3c2CC1,3.24%
2,O=C(/C=C/c1ccc(O)c(O)c1)OCCc1ccccc1,30%
3,CC(C)NC[C@@H](O)c1ccc(O)c(O)c1,1.31%
4,CC(C)NC[C@H](O)COc1cccc2[nH]ccc12,-3.62%
5,Oc1cc2c(cc1O)CN(C(=S)NCCc1ccc(Cl)cc1)CCC2,9.15%
6,Cn1cc(C2=C(c3ccc(Cl)cc3Cl)C(=O)NC2=O)c2ccccc21,7.6%
7,Cc1cc(NC2CCCCC2)nc(-n2nc(C)cc2C)n1,0.677%
8,O=C(O)CNC(=O)C(CS)Cc1ccccc1 (configuration not stated),0.932%
9,COc1cccc(C(=O)NCCN2CCN(c3ccc(Cl)cc3)CC2)c1,1.8%
10,OC[C@H]1O[C@@H](n2cnc3c(NC4CCCCC4)ncnc32)[C@H](O)[C@@H]1O,-2.91%
11,NC(=O)C(=O)O,-3.09%
12,O=C(Nc1ccccc1)c1cc([N+](=O)[O-])ccc1Cl,-18.3%
13,NCCCCCCCCCCN,13.7%
14,COc1cccc(OC)c1OCCNCC1COc2ccccc2O1 (configuration not stated),-10.8%
15,COC1=C(OC)C(=O)c2ccccc2C1=O,31.7%
16,OCC1O[C@H](O)C(Cl)C(O)C1O (some centres not stated),-10.5%
17,CCCN(CC1CC1)c1nc(C)nc(Nc2c(Cl)cc(Cl)cc2Cl)c1Cl,3.62%
18,O=P(O)(O)C(Cl)(Cl)P(=O)(O)O,3.17%
19,COc1cc(SC)ccc1C(=O)N1CCC(Cc2ccccc2)CC1,16.6%

row,Structure (SMILES),"activity change, negative = inhibition"
1,Clc1ccc(N2CCN(Cc3c[nH]c4ncccc34)CC2)cc1,10.3%
2,Fc1ccc(C(OCCCc2cnc[nH]2)c2ccc(F)cc2)cc1,4.82%
3,CC(C)(C=O)Cc1cc(C(C)(C)C)c(O)c(C(C)(C)C)c1,7.08%
4,CC1(C)CCC=[N+]1[O-],-12.3%
5,Brc1c(Br)c(Br)c2n[nH]nc2c1Br,16.8%
6,Nc1nc(Nc2ccccc2)nc2c1ncn2[C@@H]1O[C@H](CO)[C@@H](O)[C@H]1O,13%
7,CCCCCCCCCCCCCCCC(=O)OC(CC(=O)O)C[N+](C)(C)C (configuration not stated),4.31%
8,NCCCS(=O)(=O)O,23.5%
9,Cn1ncc(S(=O)(=O)Cc2ccccc2)c(Br)c1=O,-24.2%
10,O=C(CCCCCN1CCN(c2ccccc2-c2ccccc2)CC1)NC1CCCc2ccccc21 (configuration not stated),11.5%
11,O=c1[nH]c2cc([N+](=O)[O-])c([N+](=O)[O-])cc2[nH]c1=O,-5.17%
12,CCCCCCCC/C=C\CCCCCCCC(=O)NCCO,5.67%
13,Nc1nc(SCc2ccc([N+](=O)[O-])cc2)c2ncn([C@@H]3O[C@H](CO)[C@@H](O)[C@H]3O)c2n1,4.71%
14,CC(=O)N[C@H](C(=O)O)C(C)(C)SN=O,28.2%
15,O=C(O)CC1CCCc2ccccc2C1O (configuration not stated),-14.5%
16,NC(N)=NC(=O)c1nc(Cl)c(N2CCCCCC2)nc1N,32.8%
17,CC(C)NCC(O)COc1cccc2ccccc12 (configuration not stated),0.544%
18,Cc1cc(NC(=O)Nc2ccc3c(ccn3C)c2)sn1,-0.0005%
